# Measurements as given in PubChem BioAssay (NCATS).
# Results filed as inconclusive are left out. The source made the active and inactive calls. Calls follow the shape of the dose curve; as a rule, active = well fitted cell-killing curve with a large enough effect; inconclusive = small, poorly fitted or top-dose-only effect; inactive = flat fitted curve, though single readings scatter.
# Assay: qHTS assay to identify small molecule inhibitors of chordoma cells - UCH-2 (AID 1259356)
# Conditions: UCH-2 chordoma viability, CellTiter-Glo ATP luminescence, 48 h; series mostly up to 46.1 µM
# Description: NIH Chemical Genomics Center [NCGC]
# Chordoma is a rare and slow growing tumor that can occur anywhere along the spine, from the base of the skull to the tailbone. Current treatment options for chordoma is surgery and radiation therapy for those who are not candidates for surgery. But chordomas tend to return in the same location or surrounding areas of the original tumor after surgery and/or radiation. Chemotherapy can slow down the progression of the tumor. As chordoma is slow growing, the general cytotoxic agents that kill fast growing cells are ineffective, and some patients have been reported to respond to molecularly targeted drugs.
# NCATS Pharmaceutical Collection (NPC) containing approximately 3000 clinically approved and investigational drugs were used to screen at 15 concentrations in a chordoma cell lines, UCH-2, to identify small molecule compounds that can inhibit chordoma cell growth.
# NCGC Assay Protocol Summary:
# Human chordoma cell line UCH-2 was dispensed at 800 per well in 4uL of culture medium into white solid bottom 1536-well plates (Corning Life Sciences, Corning, NY) using a Multidrop Combi (Thermo Scientific, Waltham, MA) dispenser. The assay plates were incubated at 37 C and 5% CO2 for an overnight, and then 23nL of compounds dissolved in DMSO and positive control were transferred using a Pintool station (Wako, San Diego, CA). Compound treatment was followed by the addition of 1uL of the combination compounds (1uM Auranofin, 500nM each of Camptothecin, Doxorubicin, Rubitecan, and Topotecan) and assay medium to each well of the assay plates using Flying Reagent Dispenser (FRD, Aurora Discovery, San Diego, CA). The assay plates were incubated at 37 C and 5% CO2 for 48hr. Then 5uL of CellTiter-Glo reagent (Promega Corporation, Madison, WI) was added to each well of the assay plates using FRD. After 30min incubation at room temperature, the luminescence signal was quantified using a ViewLux plate reader (PerkinElmer, Shelton, CT).
row,SMILES,outcome
1,CCN(CC)CCCC(C)Nc1c2ccc(Cl)cc2nc2ccc(OC)cc12 (stereo not given),inactive
2,N[C@H](C(=O)O)c1ccc(O)cc1,inactive
3,CCCOC(=O)c1ccccc1,inactive
4,CCCCN(CCCC)CCCOC(=O)c1ccc(N)cc1,inactive
5,COc1ccc2cc1Oc1ccc(cc1)C[C@H]1c3c(cc4c(c3Oc3cc5c(cc3OC)CCN(C)[C@@H]5C2)OCO4)CCN1C,inactive
6,CC(C(O)c1ccc(O)cc1)N1CCC(Cc2ccccc2)CC1 (stereo not given),inactive
7,CC1(C)S[C@@H]2[C@H](NC(=O)Cc3ccccc3)C(=O)N2[C@H]1C(=O)O (tested in a mixture with another compound),inactive
8,CC(CN(C)C)CN1c2ccccc2CCc2ccccc21 (stereo not given),inactive
9,CCOc1ccc2ccccc2c1C(=O)N[C@@H]1C(=O)N2[C@@H]1SC(C)(C)[C@@H]2C(=O)O,inactive
10,CCCCC(CC)COC(=O)c1ccccc1O (stereo not given),inactive
11,C[C@@H]1CN(c2c(F)c(F)c3c(=O)c(C(=O)O)cn(C4CC4)c3c2F)C[C@H](C)N1,inactive
12,Cc1c(O)cccc1C(=O)N[C@@H](CSc1ccccc1)[C@H](O)CN1C[C@H]2CCCC[C@H]2C[C@H]1C(=O)NC(C)(C)C,inactive
13,O=C(O)CC(O)C(=O)O (stereo not given),inactive
14,C[C@](N)(Cc1ccc(O)cc1)C(=O)O,inactive
15,C[C@H]1O[C@@H](n2cc(F)c(=O)[nH]c2=O)[C@H](O)[C@@H]1O,inactive
16,NS(=O)(=O)c1cc2c(cc1C(F)(F)F)NC(Cc1ccccc1)NS2(=O)=O (stereo not given),inactive
17,CSc1ccc2c(c1)C(N1CCN(C)CC1)Cc1ccccc1S2 (stereo not given),inactive
18,O=C(O)Cc1sc(-c2ccccc2)nc1-c1ccc(Cl)cc1,inactive
19,CC(C)(O)c1ccccc1CC[C@@H](SCC1(CC(=O)O)CC1)c1cccc(/C=C/c2ccc3ccc(Cl)cc3n2)c1,inactive
20,CCC(=O)Nc1ccc(O)cc1,inactive

row,SMILES,outcome
1,O=C1O[C@H]([C@@H](O)CO)C(O)=C1O,inactive
2,c1ccc2c(CC3=NCCN3)cccc2c1,inactive
3,CCOc1nc2cccc(C(=O)O)c2n1Cc1ccc(-c2ccccc2-c2nn[nH]n2)cc1,inactive
4,CCN(CC)C(=O)Nc1ccc(OCC(O)CNC(C)(C)C)c(C(C)=O)c1 (stereo not given),inactive
5,CCN(CC)CCNC(C(=O)OCCC(C)C)c1ccccc1 (stereo not given),inactive
6,NC(=O)NC(=O)Cc1ccccc1,inactive
7,CSc1ccc2c(c1)N(CCC1CCCCN1C)c1ccccc1S2 (stereo not given),inactive
8,Cc1c(Cl)cccc1Nc1ccccc1C(=O)O,inactive
9,CC(=O)NC(Cc1ccccc1)C(=O)O (stereo not given),inactive
10,Oc1cccc(O)c1,inactive
11,COc1cc2[nH]c(=O)[nH]c(=O)c2cc1OC,inactive
12,CO/N=C(\C(=O)N[C@@H]1C(=O)N2C(C(=O)O)=C(CSc3nc(=O)c(O)nn3C)CS[C@H]12)c1csc(N)n1,inactive
13,CC1(C)[C@@H]2CC[C@@]1(C)C(=O)C2,inactive
14,CN1CCN(C2Cc3ccccc3Sc3ccc(Cl)cc32)CC1 (stereo not given),inactive
15,Cc1cc(CC(=O)O)n(C)c1C(=O)c1ccc(Cl)cc1,inactive
16,CC[C@@]1(c2ccccc2)NC(=O)N(C)C1=O,inactive
17,O=c1[nH]cnc2c1ncn2[C@@H]1O[C@H](CO)[C@@H](O)[C@H]1O,inactive
18,CC(=O)O[C@@]12CO[C@@H]1C[C@H](O)[C@@]1(C)C(=O)[C@H](O)C3=C(C)[C@@H](OC(=O)[C@H](O)[C@@H](NC(=O)OC(C)(C)C)c4ccccc4)C[C@@](O)([C@@H](OC(=O)c4ccccc4)[C@H]21)C3(C)C,inactive
19,C[C@@H]1CCN(C(=O)[C@H](CCCN=C(N)N)NS(=O)(=O)c2cccc3c2NC[C@H](C)C3)[C@@H](C(=O)O)C1,inactive
20,O=C(O)c1ccccn1,inactive
